Activity calls are given as the source filed them. Rule for the calls: active = hit-call score of the fitted dose curve at least 0.9, where 1 is the maximum; inactive = score below 0.9.
Key:
Details in all cases: mRNA level, 48 h; actives raise or lower the signal
[1] = read-out: Forkhead box O1 (FOXO1), FOXO1 (gene 2308); assay: LTEA_HepaRG_FOXO1: Life Technologies and Expression Analysis (LTEA) Assay for Forkhead box O1 (FOXO1) using HepaRG (AID 2283456)
Summary of the method: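 Readout is FOXO1 transcript level by multiplexed qRT-PCR against three housekeeping genes, curve-fitted in both directions relative to 0.5% DMSO vehicle. Human HepaRG cultures received chemicals for 48 h, up to 100 uM in half-log steps.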

[2] = read-out: growth arrest and DNA damage 45 (GADD45A), GADD45A (gene 1647); assay: LTEA_HepaRG_GADD45A: Life Technologies and Expression Analysis (LTEA) Assay for growth arrest and DNA damage 45 (GADD45A) using HepaRG (AID 2283458)
Summary of the method: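 Human HepaRG liver cells are treated in duplicate for 48 h with chemicals in 0.5% DMSO, highest concentration 100 uM. Expression is read by qRT-PCR and analyzed in both directions against vehicle.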

[3] = read-out: Forkhead box O3 (FOXO3), FOXO3 (gene 2309); assay: LTEA_HepaRG_FOXO3: Life Technologies and Expression Analysis (LTEA) Assay for Forkhead box O3 (FOXO3) using HepaRG (AID 2283459)
Summary of the method: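 HepaRG, 48 h post-dose; 8 conc., half-log from 100 uM, 0.5% DMSO, duplicates; serum-free induction medium. Readout: FOXO3 mRNA, TaqMan qRT-PCR, housekeeping-normalized. Bidirectional curve fit vs DMSO baseline.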

[4] = read-out: ABC Transporter (ABCB1), ABCB1 (gene 5243); assay: LTEA_HepaRG_ABCB1: Life Technologies and Expression Analysis (LTEA) Assay for ABC Transporter (ABCB1) using HepaRG (AID 2283460)
Summary of the method: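 Expression of ABCB1 was quantified by qRT-PCR against three housekeeping genes after human HepaRG cultures received test chemicals for 48 hours. Concentrations spanned eight half-log steps topping at 100 uM in 0.5% DMSO; gain or loss of signal was fitted relative to vehicle.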

[5] = read-out: ABC Transporter (ABCC3), ABCC3 (gene 8714); assay: LTEA_HepaRG_ABCC3: Life Technologies and Expression Analysis (LTEA) Assay for ABC Transporter (ABCC3) using HepaRG (AID 2283462)
Summary of the method: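 qRT-PCR read-out of ABCC3 transcript, normalized to three housekeeping genes (ACTB, GAPDH, POLR2A), after 48 h chemical exposure of human HepaRG cells. Eight half-log concentrations, highest 100 uM, in 0.5% DMSO; gain or loss fitted relative to DMSO baseline.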

[6] = read-out: ABC Transporter (ABCB11), ABCB11 (gene 8647); assay: LTEA_HepaRG_ABCB11: Life Technologies and Expression Analysis (LTEA) Assay for ABC Transporter (ABCB11) using HepaRG (AID 2283463)
Summary of the method: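 ABCB11 transcript levels are read by Fluidigm TaqMan qRT-PCR after 48 h chemical treatment of human HepaRG cells. Concentrations span 100 uM downward in half-log steps with 0.5% DMSO; gain or loss is fitted against DMSO controls.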

[7] = read-out: ABC Transporter (ABCC2), ABCC2 (gene 1244); assay: LTEA_HepaRG_ABCC2: Life Technologies and Expression Analysis (LTEA) Assay for ABC Transporter (ABCC2) using HepaRG (AID 2283464)
Summary of the method: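 qRT-PCR (TaqMan, Fluidigm array) read-out of ABCC2 mRNA, normalized to three housekeeping genes. Differentiated HepaRG cells were treated 48 h in serum-free induction medium with 8-point half-log series from 100 uM in 0.5% DMSO; curves fitted bidirectionally relative to DMSO.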

[8] = read-out: Broad substrate specificity ATP-binding cassette transporter ABCG2 (Homo sapiens) (UniProt Q9UNQ0); assay: LTEA_HepaRG_ABCG2: Life Technologies and Expression Analysis (LTEA) Assay for ABC Transporter (ABCG2) using HepaRG (AID 2283465)
Summary of the method: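 Read-out is ABCG2 mRNA induction or loss quantified by qRT-PCR after 48 h chemical treatment of human HepaRG cells, normalized to three housekeeping genes. Concentrations reached 100 uM top in half-log steps; fitting was bidirectional against 0.5% DMSO.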

Measured: AC50

Sequence of Broad substrate specificity ATP-binding cassette transporter ABCG2 (Homo sapiens) (Q9UNQ0 whole entry, looked up): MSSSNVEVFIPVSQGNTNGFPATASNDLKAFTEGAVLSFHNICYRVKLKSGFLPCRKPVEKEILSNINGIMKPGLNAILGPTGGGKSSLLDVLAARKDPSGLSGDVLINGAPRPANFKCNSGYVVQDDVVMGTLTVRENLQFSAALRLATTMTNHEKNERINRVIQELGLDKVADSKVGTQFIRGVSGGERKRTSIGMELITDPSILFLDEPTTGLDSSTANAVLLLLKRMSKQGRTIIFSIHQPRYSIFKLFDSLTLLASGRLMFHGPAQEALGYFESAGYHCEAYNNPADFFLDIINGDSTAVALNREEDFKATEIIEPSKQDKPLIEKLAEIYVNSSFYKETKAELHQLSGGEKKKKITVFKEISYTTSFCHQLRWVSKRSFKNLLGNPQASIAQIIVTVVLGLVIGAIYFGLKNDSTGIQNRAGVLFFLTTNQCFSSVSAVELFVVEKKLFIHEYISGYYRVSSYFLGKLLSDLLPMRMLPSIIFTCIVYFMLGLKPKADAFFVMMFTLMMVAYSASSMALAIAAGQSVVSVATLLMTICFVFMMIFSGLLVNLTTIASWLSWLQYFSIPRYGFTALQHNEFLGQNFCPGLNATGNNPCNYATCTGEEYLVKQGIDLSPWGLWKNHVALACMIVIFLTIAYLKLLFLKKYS

ClC1=C(Cl)[C@]2(Cl)[C@@H]3[C@@H](Cl)[C@H]4O[C@H]4[C@@H]3C1(Cl)C2(Cl)Cl
active: [4] 6.62 µM | [8] 15.8 µM
inactive: [1] | [2] | [3] | [5] | [6] | [7]

O=NN(c1ccccc1)c1ccccc1
inactive: [1] | [3] | [4] | [6] | [7] | [8]
active: [2] 78.8 µM

C[C@]12CCC(=O)C=C1CC[C@@H]1[C@@H]2CC[C@]2(C)C(=O)CC[C@@H]12
inactive: [1] | [3]
active: [2] 50 µM | [4] 17.1 µM | [6] 2.67 µM | [7] 50 µM | [8] 19.7 µM

O=C(O)C(F)(F)C(F)(F)C(F)(F)C(F)(F)C(F)(F)F
inactive: [1] | [2] | [3] | [4] | [5] | [6] | [7]
active: [8] 9.92 µM

CCC(C)(c1ccc(O)cc1)c1ccc(O)cc1
active: [6] 88.1 µM
inactive: [1] | [2] | [3] | [4] | [7] | [8]

Cc1cccc(C)c1N
inactive: [1] | [2] | [3] | [4] | [6] | [7] | [8]

C=CC(N)=O
inactive: [1] | [2] | [3] | [4] | [6] | [7] | [8]

Cc1ccccc1[N+](=O)[O-]
inactive: [1] | [2] | [3] | [4] | [6] | [7] | [8]

Cc1cc(O)ccc1Cl
inactive: [1] | [2] | [3] | [4] | [5] | [6] | [8]

c1ccc(-c2ccccc2)cc1
inactive: [1] | [2] | [3] | [4] | [6] | [7] | [8]

Cc1cc(-c2ccc(N)c(C)c2)ccc1N
active: [3] 18 µM | [6] 22.4 µM
inactive: [1] | [2] | [4] | [7] | [8]

CN(C)CCO
inactive: [1] | [2] | [3] | [4] | [6] | [7] | [8]

Clc1ccc(C(c2ccccc2Cl)C(Cl)(Cl)Cl)cc1 (stereo not given)
active: [4] 16.9 µM | [6] 72.3 µM | [7] 13.2 µM | [8] 4.48 µM
inactive: [1] | [2] | [3] | [5]

CCSC(=O)N(CC)C1CCCCC1
inactive: [1] | [2] | [3] | [4] | [6] | [7] | [8]

CCOCCOC(C)=O
inactive: [1] | [2] | [3] | [4] | [6] | [7] | [8]

CCOP(=S)(OCC)SCSC(C)(C)C
inactive: [1] | [2] | [3] | [4] | [7] | [8]
active: [6] 18.6 µM

CO/C=C(/C(=O)OC)c1ccccc1COc1cccc(C(F)(F)F)n1
inactive: [3] | [4]
active: [1] 7.38 µM | [2] 9.39 µM | [6] 5.64 µM | [7] 28 µM | [8] 3.03 µM

O=C(O)C(F)(F)C(F)(F)C(F)(F)C(F)(F)C(F)(F)C(F)(F)C(F)(F)C(F)(F)F
inactive: [1]
active: [2] 74.6 µM | [3] 50 µM | [4] 75.3 µM | [6] 90.4 µM | [7] 82.7 µM | [8] 50 µM

CCCCCCCCCc1ccc(O)cc1
inactive: [1] | [2] | [3] | [4] | [6] | [7] | [8]

CC(C)(c1ccccc1)c1ccc(O)cc1
active: [6] 76.1 µM
inactive: [1] | [2] | [3] | [4] | [7] | [8]

CC(c1ccc(O)cc1)(c1ccc(O)cc1)c1ccc(O)cc1
inactive: [2]
active: [1] 73.5 µM | [3] 70.9 µM | [4] 72.9 µM | [6] 20.8 µM | [7] 81 µM | [8] 33.8 µM

Reference: PubChem BioAssay (EPA / NIEHS)
